From publication PMC7862700, “An all-to-all approach to the identification of sequence-specific readers for epigenetic DNA modifications on cytosine”

What was measured:
Assay in all cases: DAPPL (digital affinity profiling via proximity ligation, sequencing); 10 mM Tris-HCl pH 7.5, 50 mM NaCl, 1 mM DTT, 4% glycerol, room temperature, 30 min; GST-TFs on glutathione beads, 16-mer random dsDNA library, 0.1% formaldehyde crosslink after washing; high values mean tight binding
FLI1 = target: T1, FLI1 (Homo sapiens, UniProt Q01543 1-452); conditions: protein: recombinant; tags: N-terminal GST; dsDNA, one strand shown
T1 sequence: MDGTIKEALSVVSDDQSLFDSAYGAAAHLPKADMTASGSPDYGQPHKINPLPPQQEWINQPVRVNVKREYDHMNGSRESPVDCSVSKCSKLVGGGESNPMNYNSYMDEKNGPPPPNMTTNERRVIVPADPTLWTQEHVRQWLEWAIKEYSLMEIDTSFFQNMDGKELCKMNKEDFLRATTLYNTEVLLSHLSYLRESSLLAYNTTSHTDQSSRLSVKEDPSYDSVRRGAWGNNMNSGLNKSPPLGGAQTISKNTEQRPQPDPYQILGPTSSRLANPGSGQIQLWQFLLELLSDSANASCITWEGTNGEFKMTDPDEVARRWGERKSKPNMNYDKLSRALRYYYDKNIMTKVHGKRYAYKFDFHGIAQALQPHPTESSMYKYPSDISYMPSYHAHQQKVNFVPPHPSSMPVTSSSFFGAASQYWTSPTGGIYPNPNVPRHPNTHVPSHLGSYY
In short: (§1)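 Human transcription factors were made in yeast as GST fusions, captured on glutathione beads and barcoded with DNA. With a tag-only sample included, the pool was incubated with 200 nmole of a random double-stranded 16-mer DNA library in Tris/NaCl/DTT/glycerol buffer at room temperature for 30 min, then crosslinked with 0.1% formaldehyde after washing, ligated by proximity, amplified and sequenced. For binding signal, each hexamer's read frequency for a factor is divided by its frequency for the tag-only sample.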

ELK1 = target: T2, ELK1 (Homo sapiens, UniProt P19419 1-428); conditions: protein: recombinant; tags: N-terminal GST; dsDNA, one strand shown
T2 sequence: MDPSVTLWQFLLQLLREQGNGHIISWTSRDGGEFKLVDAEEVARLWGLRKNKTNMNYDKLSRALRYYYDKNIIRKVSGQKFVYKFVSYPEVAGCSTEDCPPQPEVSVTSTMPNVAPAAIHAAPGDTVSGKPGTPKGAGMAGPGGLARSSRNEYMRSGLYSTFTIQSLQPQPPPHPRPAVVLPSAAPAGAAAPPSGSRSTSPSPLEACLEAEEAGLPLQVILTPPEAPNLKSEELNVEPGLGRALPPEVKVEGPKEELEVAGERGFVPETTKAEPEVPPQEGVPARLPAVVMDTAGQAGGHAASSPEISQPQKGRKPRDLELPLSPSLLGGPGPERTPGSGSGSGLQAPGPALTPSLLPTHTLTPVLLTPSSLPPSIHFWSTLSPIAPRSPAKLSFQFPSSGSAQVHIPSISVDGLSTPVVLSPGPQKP
In short: as §1

GABPA = target: T3, GABPA (Homo sapiens, UniProt Q06546 1-454); conditions: protein: recombinant; tags: N-terminal GST; dsDNA, one strand shown
T3 sequence: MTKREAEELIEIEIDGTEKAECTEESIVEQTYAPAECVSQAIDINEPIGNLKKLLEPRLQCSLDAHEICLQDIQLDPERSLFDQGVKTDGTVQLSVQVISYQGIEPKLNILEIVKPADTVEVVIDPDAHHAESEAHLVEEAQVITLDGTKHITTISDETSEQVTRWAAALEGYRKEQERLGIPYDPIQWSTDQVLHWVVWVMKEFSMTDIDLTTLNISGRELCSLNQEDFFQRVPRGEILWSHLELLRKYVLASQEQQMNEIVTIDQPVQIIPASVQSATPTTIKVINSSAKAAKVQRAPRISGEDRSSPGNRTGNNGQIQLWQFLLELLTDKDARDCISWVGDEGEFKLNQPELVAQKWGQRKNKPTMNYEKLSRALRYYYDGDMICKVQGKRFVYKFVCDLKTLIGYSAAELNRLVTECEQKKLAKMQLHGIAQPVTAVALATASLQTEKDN
In short: as §1

ERG = target: T4, ERG (Homo sapiens, UniProt P11308 1-479); conditions: protein: recombinant; tags: N-terminal GST; dsDNA, one strand shown
T4 sequence: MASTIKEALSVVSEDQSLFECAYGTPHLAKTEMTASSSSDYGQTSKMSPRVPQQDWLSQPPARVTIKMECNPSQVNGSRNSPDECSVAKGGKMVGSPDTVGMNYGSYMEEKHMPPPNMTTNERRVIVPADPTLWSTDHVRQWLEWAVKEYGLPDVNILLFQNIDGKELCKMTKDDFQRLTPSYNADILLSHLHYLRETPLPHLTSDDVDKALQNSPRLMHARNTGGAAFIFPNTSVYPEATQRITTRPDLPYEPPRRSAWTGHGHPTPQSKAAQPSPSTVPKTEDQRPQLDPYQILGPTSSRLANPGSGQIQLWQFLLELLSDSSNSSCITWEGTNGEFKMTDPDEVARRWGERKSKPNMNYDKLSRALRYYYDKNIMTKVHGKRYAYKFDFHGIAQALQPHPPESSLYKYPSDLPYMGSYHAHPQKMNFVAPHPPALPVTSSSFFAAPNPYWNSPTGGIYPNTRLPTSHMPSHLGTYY
In short: as §1

ELF1 = ELF1 (Homo sapiens, UniProt P32519 1-619); conditions: protein: recombinant; tags: N-terminal GST; dsDNA, one strand shown
Chain of ELF1 (P32519 whole entry): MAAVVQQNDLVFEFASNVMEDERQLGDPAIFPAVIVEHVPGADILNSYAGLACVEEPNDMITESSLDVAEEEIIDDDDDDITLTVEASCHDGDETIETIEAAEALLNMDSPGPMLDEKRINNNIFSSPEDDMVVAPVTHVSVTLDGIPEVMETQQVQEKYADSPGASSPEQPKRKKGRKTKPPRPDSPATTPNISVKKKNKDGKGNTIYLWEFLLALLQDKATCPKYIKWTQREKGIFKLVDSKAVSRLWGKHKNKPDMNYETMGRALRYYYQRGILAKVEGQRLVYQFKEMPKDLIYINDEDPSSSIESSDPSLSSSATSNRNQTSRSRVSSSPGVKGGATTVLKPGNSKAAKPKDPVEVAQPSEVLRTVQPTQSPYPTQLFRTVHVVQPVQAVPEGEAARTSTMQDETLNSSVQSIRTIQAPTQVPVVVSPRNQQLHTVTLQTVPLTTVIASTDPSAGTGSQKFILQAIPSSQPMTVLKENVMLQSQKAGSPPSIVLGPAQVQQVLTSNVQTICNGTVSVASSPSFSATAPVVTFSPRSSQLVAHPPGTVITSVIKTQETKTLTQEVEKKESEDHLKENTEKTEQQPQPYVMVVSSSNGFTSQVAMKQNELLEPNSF
In short: as §1

EHF = target: T5, EHF (Homo sapiens, UniProt Q9NZC4 1-300); conditions: protein: recombinant; tags: N-terminal GST; dsDNA, one strand shown
T5 sequence: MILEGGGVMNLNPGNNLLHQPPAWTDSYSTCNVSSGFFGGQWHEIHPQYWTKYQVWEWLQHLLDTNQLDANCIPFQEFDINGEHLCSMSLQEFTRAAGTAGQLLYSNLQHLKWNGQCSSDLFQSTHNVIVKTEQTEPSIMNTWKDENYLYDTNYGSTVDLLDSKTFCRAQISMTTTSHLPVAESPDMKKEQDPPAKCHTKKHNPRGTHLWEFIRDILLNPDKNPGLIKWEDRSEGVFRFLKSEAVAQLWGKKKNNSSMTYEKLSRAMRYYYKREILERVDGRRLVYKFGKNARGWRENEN
In short: as §1

SPI1 = SPI1 (Homo sapiens, UniProt P17947 1-270); conditions: protein: recombinant; tags: N-terminal GST; dsDNA, one strand shown
In short: as §1

ELK3 = target: T6, ELK3 (Homo sapiens, UniProt P41970 1-407); conditions: protein: recombinant; tags: N-terminal GST; dsDNA, one strand shown
T6 sequence: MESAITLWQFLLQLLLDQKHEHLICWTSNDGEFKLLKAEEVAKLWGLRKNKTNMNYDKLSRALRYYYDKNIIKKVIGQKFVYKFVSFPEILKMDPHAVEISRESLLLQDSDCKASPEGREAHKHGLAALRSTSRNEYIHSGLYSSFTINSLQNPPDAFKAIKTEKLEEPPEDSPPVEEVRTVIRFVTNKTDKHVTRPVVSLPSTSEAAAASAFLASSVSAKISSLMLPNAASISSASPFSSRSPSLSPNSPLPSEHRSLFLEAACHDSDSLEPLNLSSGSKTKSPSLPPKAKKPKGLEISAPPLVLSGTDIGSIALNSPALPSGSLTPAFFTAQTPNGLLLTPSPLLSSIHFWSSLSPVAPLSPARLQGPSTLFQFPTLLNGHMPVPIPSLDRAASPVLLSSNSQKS
In short: as §1

FEV = target: T7, FEV (Homo sapiens, UniProt Q99581 1-238); conditions: protein: recombinant; tags: N-terminal GST; dsDNA, one strand shown
T7 sequence: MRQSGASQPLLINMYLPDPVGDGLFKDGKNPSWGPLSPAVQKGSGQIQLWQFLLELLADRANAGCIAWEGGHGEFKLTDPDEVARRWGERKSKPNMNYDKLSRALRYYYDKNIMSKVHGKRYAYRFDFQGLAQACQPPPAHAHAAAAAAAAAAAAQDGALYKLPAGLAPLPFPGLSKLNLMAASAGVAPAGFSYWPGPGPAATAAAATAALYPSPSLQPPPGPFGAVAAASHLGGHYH
In short: as §1

ETV5 = ETV5 (Homo sapiens, UniProt P41161 1-510); conditions: protein: recombinant; tags: N-terminal GST; dsDNA, one strand shown
Chain of ETV5 (P41161 whole entry): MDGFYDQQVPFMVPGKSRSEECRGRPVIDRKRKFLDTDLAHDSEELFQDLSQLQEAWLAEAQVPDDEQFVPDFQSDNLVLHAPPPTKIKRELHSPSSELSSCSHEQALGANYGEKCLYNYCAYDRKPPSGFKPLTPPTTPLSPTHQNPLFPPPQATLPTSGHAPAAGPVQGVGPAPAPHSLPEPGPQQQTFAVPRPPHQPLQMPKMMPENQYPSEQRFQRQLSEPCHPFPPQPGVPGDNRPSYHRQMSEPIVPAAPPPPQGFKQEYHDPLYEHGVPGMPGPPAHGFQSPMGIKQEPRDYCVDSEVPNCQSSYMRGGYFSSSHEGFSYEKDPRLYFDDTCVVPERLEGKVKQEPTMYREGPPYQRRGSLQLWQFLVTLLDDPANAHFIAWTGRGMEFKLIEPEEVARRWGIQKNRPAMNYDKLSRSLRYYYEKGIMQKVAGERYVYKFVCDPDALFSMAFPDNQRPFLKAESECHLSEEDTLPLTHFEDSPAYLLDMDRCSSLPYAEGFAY
In short: as §1

HSF1 = HSF1 (Homo sapiens, UniProt Q00613 1-529); conditions: protein: recombinant; tags: N-terminal GST; chain copies: 3; dsDNA, one strand shown
Chain of HSF1 (Q00613 whole entry): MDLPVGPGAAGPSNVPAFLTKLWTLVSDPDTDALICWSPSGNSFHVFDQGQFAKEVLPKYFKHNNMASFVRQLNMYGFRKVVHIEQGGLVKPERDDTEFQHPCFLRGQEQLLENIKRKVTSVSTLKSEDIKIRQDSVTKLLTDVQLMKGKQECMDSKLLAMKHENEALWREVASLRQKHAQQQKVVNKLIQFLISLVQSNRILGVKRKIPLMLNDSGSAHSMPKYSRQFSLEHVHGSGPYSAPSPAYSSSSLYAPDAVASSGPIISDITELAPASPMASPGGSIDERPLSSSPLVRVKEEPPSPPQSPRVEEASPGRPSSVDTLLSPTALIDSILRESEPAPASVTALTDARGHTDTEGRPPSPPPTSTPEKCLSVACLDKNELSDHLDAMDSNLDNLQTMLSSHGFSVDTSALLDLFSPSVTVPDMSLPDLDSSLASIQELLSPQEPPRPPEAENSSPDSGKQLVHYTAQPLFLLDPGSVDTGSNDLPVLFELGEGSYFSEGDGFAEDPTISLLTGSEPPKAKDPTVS
In short: as §1

SPIC = target: T8, SPIC (Homo sapiens, UniProt Q8N5J4 1-248); conditions: protein: recombinant; tags: N-terminal GST; dsDNA, one strand shown
T8 sequence: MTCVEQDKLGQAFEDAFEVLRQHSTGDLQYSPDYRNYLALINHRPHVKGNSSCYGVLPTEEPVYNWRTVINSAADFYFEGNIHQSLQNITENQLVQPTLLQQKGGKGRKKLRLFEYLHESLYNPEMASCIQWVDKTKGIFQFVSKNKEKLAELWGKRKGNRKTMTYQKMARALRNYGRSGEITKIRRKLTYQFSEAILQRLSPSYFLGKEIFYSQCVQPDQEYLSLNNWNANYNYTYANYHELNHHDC
In short: as §1

ELF4 = ELF4 (Homo sapiens, UniProt Q99607 1-663); conditions: protein: recombinant; tags: N-terminal GST; dsDNA, one strand shown
Chain of ELF4 (Q99607 whole entry): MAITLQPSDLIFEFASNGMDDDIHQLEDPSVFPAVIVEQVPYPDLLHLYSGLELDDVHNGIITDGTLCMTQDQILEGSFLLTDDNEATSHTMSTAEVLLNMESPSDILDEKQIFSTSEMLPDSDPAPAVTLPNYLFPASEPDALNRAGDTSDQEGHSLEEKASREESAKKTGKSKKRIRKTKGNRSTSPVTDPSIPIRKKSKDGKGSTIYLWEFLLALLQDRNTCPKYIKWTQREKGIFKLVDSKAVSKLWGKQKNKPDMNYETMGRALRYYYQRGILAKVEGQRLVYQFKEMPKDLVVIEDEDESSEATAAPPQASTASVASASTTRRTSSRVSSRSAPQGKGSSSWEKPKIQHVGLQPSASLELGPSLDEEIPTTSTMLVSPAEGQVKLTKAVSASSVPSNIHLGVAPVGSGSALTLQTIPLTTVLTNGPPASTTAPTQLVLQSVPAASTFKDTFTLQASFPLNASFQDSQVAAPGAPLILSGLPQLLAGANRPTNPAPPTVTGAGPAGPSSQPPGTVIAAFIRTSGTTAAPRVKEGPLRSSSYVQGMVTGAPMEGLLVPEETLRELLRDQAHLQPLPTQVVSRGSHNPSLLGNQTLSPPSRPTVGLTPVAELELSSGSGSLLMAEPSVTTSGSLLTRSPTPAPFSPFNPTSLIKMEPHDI
In short: as §1

ELK4 = target: T9, ELK4 (Homo sapiens, UniProt P28324-2 1-405); conditions: protein: recombinant; tags: N-terminal GST; dsDNA, one strand shown
T9 sequence: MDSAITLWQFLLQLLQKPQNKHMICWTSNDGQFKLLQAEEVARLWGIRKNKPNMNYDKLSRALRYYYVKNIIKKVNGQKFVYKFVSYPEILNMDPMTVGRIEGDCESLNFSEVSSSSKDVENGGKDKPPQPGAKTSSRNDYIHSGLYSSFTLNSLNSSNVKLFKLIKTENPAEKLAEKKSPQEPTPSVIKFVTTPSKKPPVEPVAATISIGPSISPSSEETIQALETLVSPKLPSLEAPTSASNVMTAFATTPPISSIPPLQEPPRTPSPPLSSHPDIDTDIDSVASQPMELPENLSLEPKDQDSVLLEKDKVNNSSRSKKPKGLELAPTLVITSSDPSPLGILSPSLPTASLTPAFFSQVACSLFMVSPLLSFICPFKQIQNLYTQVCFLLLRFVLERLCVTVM
In short: as §1

ETV2 = target: T10, ETV2 (Homo sapiens, UniProt O00321 1-342); conditions: protein: recombinant; tags: N-terminal GST; dsDNA, one strand shown
T10 sequence: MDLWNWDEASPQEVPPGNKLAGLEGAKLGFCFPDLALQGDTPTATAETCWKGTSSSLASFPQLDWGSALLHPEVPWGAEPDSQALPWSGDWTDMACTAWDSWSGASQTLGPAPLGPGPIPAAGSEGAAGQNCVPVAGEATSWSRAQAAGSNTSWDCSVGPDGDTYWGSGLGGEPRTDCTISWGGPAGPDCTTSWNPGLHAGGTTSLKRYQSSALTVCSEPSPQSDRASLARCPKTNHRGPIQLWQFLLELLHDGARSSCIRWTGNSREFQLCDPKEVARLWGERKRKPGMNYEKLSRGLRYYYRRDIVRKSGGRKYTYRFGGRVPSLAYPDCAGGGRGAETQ
In short: as §1

ELF3 = target: T11, ELF3 (Homo sapiens, UniProt P78545 1-371); conditions: protein: recombinant; tags: N-terminal GST; dsDNA, one strand shown
T11 sequence: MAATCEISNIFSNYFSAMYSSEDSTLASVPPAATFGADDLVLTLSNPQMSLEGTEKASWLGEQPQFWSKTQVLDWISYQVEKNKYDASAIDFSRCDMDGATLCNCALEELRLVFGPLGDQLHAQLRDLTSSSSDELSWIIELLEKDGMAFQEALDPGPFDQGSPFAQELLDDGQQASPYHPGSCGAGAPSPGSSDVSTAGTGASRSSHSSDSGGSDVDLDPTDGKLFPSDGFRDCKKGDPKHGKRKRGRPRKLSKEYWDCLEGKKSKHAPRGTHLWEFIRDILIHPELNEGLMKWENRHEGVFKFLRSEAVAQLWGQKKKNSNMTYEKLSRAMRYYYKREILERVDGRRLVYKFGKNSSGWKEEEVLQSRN
In short: as §1

CRX = CRX (Homo sapiens, UniProt O43186 1-299); conditions: protein: recombinant; tags: N-terminal GST; dsDNA, one strand shown
Chain of CRX (O43186 whole entry): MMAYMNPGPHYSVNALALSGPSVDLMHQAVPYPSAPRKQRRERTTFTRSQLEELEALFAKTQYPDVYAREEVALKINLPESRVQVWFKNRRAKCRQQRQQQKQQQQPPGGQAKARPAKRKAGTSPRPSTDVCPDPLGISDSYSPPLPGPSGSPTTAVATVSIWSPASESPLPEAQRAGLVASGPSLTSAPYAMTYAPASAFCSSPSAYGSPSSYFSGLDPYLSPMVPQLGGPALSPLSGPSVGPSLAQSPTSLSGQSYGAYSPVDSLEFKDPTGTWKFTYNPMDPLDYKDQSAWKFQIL
In short: as §1

ETV1 = ETV1 (Homo sapiens, UniProt P50549 1-477); conditions: protein: recombinant; tags: N-terminal GST; dsDNA, one strand shown
Chain of ETV1 (P50549 whole entry): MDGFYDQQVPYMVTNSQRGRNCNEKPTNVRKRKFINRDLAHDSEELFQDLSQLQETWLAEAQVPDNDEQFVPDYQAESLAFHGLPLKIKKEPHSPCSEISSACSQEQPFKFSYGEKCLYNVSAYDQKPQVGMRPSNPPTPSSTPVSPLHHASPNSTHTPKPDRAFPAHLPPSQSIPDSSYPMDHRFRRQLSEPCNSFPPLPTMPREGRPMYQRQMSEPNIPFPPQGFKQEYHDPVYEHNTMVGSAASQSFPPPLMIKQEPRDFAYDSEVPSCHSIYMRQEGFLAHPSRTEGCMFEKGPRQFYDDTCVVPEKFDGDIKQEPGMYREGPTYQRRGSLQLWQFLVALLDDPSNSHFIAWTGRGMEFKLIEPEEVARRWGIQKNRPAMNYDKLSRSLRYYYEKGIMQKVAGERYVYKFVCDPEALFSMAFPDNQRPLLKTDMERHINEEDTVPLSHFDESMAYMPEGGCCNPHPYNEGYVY
In short: as §1

TTACTG was tested, and the binding signal (FLI1) was 1.11 fold enrichment (6-mer frequency, TF over GST control), the binding signal (ELK1) was 1.12 fold enrichment (6-mer frequency, TF over GST control) and the binding signal (GABPA) was 1.08 fold enrichment (6-mer frequency, TF over GST control). For the same sequence, the binding signal (ERG) was 1.14 fold enrichment (6-mer frequency, TF over GST control), the binding signal (ELF1) was 1.09 fold enrichment (6-mer frequency, TF over GST control) and the binding signal (EHF) was 1.18 fold enrichment (6-mer frequency, TF over GST control). For the same sequence, the binding signal (SPI1) was 1.05 fold enrichment (6-mer frequency, TF over GST control), the binding signal (ELK3) was 1.03 fold enrichment (6-mer frequency, TF over GST control) and the binding signal (FEV) was 1.04 fold enrichment (6-mer frequency, TF over GST control). The binding signal (ETV5) was 1.15 fold enrichment (6-mer frequency, TF over GST control), the binding signal (HSF1) was 1.52 fold enrichment (6-mer frequency, TF over GST control) and the binding signal (SPIC) was 1.18 fold enrichment (6-mer frequency, TF over GST control). The binding signal (ELF4) was 1.11 fold enrichment (6-mer frequency, TF over GST control), the binding signal (ELK4) was 1.16 fold enrichment (6-mer frequency, TF over GST control) and the binding signal (ETV2) was 1.12 fold enrichment (6-mer frequency, TF over GST control). For the same sequence, the binding signal (ELF3) was 1.21 fold enrichment (6-mer frequency, TF over GST control), the binding signal (CRX) was 1.84 fold enrichment (6-mer frequency, TF over GST control) and the binding signal (ETV1) was 1.01 fold enrichment (6-mer frequency, TF over GST control).
